The source of these data is PubChem BioAssay (NCI).

Molecules are shown by their SMILES. About 83,000 compounds went through this panel and 20% of them were active in at least one assay; those are over-represented in the sample as a whole.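 Step 1: grow cells in 96-well plates. Step 2: add test compound at a single concentration. Step 3: incubate 48 h. Step 4: record percent growth.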 A number with no mark means an inactive call. Active and inactive are the calls of the source. The calls were made as follows: active = growth percent below 10; inactive = the rest.

The subject of the experiment is SK-MEL-5 melanoma. As to the kind of experiment: NCI-60 one-dose screen, 48 h (100 = growth as untreated, 0 = no growth, -100 = all killed). The conditions noted are these: 10 µM unless noted.
For the compound `Cn1cc(-c2csc(-c3ccc(Cl)cc3)n2)c2cccnc21`, the growth was -86.9% [100 µM] (active).
As for `COc1cc(-c2nc(SCCC(C)C)nc(Nc3ccccc3Cl)c2C#N)cc(OC)c1OC`, the figure is 89.2%; as for `CCn1c(=S)[nH]c2c(=O)n(C)c(=O)n(C)c21`, 106%; as for `c1ccc(CNc2c3ccccc3nc3ccccc23)cc1`, 63.1%.
For the compound `COCCn1c(-c2csc(-c3cn(C)c4ccc(OC)cc34)n2)cc2cccnc21`, the growth is 65.2%.
Consider `CCOC(=O)CSc1ncnc2c1c(-c1ccccc1)c(-c1ccccc1)n2-c1ccc(C)cc1`, for which the growth is 44.9%.
On to `COc1cc2oc(-c3cccc(NC(=O)c4cccc(Br)c4)c3)cc(=O)c2c(OC)c1OC`, for which the growth is 48.6%.
As for `Cc1ccc(Cl)cc1Nc1nc(C(F)(F)F)ccc1C(=O)N/N=C/c1cccnc1`, the figure is -16.4% (active).
In the case of `Cn1c(=O)c2c(nc(NC3=NS(=O)(=O)c4ccccc43)n2CC(=O)N2CCc3ccccc32)n(C)c1=O`, the growth was 101%.
Regarding `Cc1cccc(Cl)c1NC(=O)c1ccc2nc(NC(=O)NCCN(C)C)sc2c1`, the growth is 67.3%.
`CCOC(=O)c1c(C)nc2c(c1N)CC(=O)N2Cc1cc(F)cc(Cl)c1`: the growth is 74.9%.
As for `COC(C(=O)[C@@H](O)[C@@H](C)O)[C@@H]1Cc2cc3cc(O[C@H]4C[C@@H](O[C@H]5C[C@@H](O)[C@H](O)C(C)O5)[C@H](O)C(C)O4)cc(O)c3c(O)c2C(=O)[C@H]1O[C@H]1C[C@@H](O[C@H]2C[C@@H](O[C@H]3C[C@@H](OC)[C@H](O)C(C)O3)[C@@H](O)C(C)O2)[C@H](O)C(C)O1` (some centres not stated), the figure is 14.6%.
